Assay results reported in PubChem BioAssay (Tox21).
Where “and” joins values, the source holds several entries; their conditions need not be identical. Equal values may be shown once. More than one record can exist for a structure, and the calls need not agree. Calls of active or inactive are those of the source. A call without a number means that no potency is given here. Unless noted, calls come from the whole dose curve; as a rule, active = well fitted curve in the direction sought with a large enough effect in the repeat runs; inconclusive = weak or mixed curves; inactive = no such curve, though single readings can be large; an effect the other way counts as inactive or inconclusive.

Legend:
[1] = qHTS assay to identify small molecule antagonists of the thyroid receptor (TR) signaling pathway - cell viability counter screen (AID 743064); note: nearly all actives have a fitted effect of over 50% in size; note: potency is the fitted concentration of half-maximal effect
In short: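 GH3.TRE-Luc rat pituitary cells carrying a TRE-luciferase reporter were treated with compound plus 1 nM T3 (final) for 23.5 h at 37 °C. Viability was then read in the same wells by CellTiter-Fluor fluorescence after a further 30 min.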

[2] = tested on: thyroid hormone receptor (rat, GH3 cells); test: qHTS assay to identify small molecule agonists of the thyroid receptor (TR) signaling pathway (AID 743066; calls by dose curve)
[3] = biological target: Estrogen receptor (Homo sapiens) (UniProt P03372); test: qHTS assay to identify small molecule antagonists of the estrogen receptor alpha (ER-alpha) signaling pathway (AID 743069; active = well fitted curve in the direction sought with a large enough effect in the signal ratio in the repeat runs, not every such curve was filed as active; inconclusive = weak or mixed curves, or effect the other way; inactive = no such curve, though single readings can be large or run the other way; the % refers to the signal ratio; note: potency is the fitted concentration of half-maximal effect)
In short: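 ER-alpha-UAS-bla GripTite HEK293 line; 2% charcoal-stripped FBS overnight; plated, 4 hr 37C/5% CO2; cpd in DMSO + 17beta-estradiol, 18 hr 37C; LiveBLAzer B/G FRET substrate 2 hr RT; fluorescence intensity.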

[4] = qHTS assay to identify small molecule antagonists of the estrogen receptor alpha (ER-alpha) signaling pathway - cell viability counter screen (AID 743074; calls by dose curve;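 note: HEK293 cells carrying ER-alpha-UAS-bla reporter stimulated with 17beta-estradiol; nearly all actives have a fitted effect of over 45% in size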; note: potency is the fitted concentration of half-maximal effect)
[5] = biological target: Estrogen receptor (Homo sapiens) (UniProt P03372); test: qHTS assay to identify small molecule agonists of the estrogen receptor alpha (ER-alpha) signaling pathway (AID 743075; calls by dose curve;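 note: HEK293 GripTite cells with ER-alpha and UAS-driven beta-lactamase reporter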; note: potency is the fitted concentration of half-maximal effect)
[6] = biological target: Estrogen receptor (Homo sapiens) (UniProt P03372); test: qHTS assay to identify small molecule agonists of the estrogen receptor alpha (ER-alpha) signaling pathway using the BG1 cell line (AID 743079); settings: BG1Luc4E2 cells, ERE-luciferase agonist, 22 h; activation: at 70.3 µM (top of the series) unless noted; note: nearly all actives have a fitted effect of over 20% in size; note: potency is the fitted concentration of half-maximal effect
[7] = qHTS assay to identify small molecule antagonists of the estrogen receptor alpha (ER-alpha) signaling pathway using the BG1 cell line (AID 743080; calls by dose curve;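 note: BG1 cells stimulated with 17beta-estradiol alongside compound; nearly all actives have a fitted effect of over 25% in size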; note: potency is the fitted concentration of half-maximal effect)
In short: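 BG1-Luc-4E2 cells (endogenous full-length ER-alpha, 4xERE luciferase) hormone-starved 5 days in charcoal-stripped FBS, plated 4,000/well for 24 h, then compound plus 17beta-estradiol for 21.5 h at 37 C; ONE-Glo luminescence read.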

[8] = qHTS assay to identify small molecule antagonists of the estrogen receptor alpha (ER-alpha) signaling pathway using the BG1 cell line - cell viability counter screen (AID 743081);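 note: compound given together with 17beta-estradiol as the ER stimulus; nearly all actives have a fitted effect of over 45% in size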; note: potency is the fitted concentration of half-maximal effect
Aromatase (Homo sapiens) = Aromatase (Homo sapiens) (UniProt P11511); test: qHTS assay to identify aromatase inhibitors (AID 743083); note: nearly all actives have a fitted effect of over 55% in size; note: potency is the fitted concentration of half-maximal effect
[9] = qHTS assay to identify aromatase inhibitors - cell viability counter screen (AID 743084);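 note: cells stimulated with testosterone during compound exposure; nearly all actives have a fitted effect of over 55% in size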; note: potency is the fitted concentration of half-maximal effect
[10] = biological target: Aryl hydrocarbon receptor (Homo sapiens) (UniProt P35869); test: qHTS assay to identify small molecule that activate the aryl hydrocarbon receptor (AhR) signaling pathway (AID 743085); note: nearly all actives have a fitted effect of over 15% in size; note: potency is the fitted concentration of half-maximal effect;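 for activation: HG2L7.5c1 human HepG2 liver cells with stably integrated DRE-driven firefly reporter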
In short: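 HepG2 cells (HG2L7.5c1) stably carrying a firefly luciferase reporter driven by 20 dioxin responsive elements were exposed to compound for 24 h at 37C after a 5 h settling period; luminescence rise (ONE-Glo) indicated activation.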

[11] = qHTS assay to identify small molecule that activate the aryl hydrocarbon receptor (AhR) signaling pathway - cell viability counter screen (AID 743086); note: nearly all actives have a fitted effect of over 45% in size; note: potency is the fitted concentration of half-maximal effect
In short: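 Cytotoxicity counter screen: CellTiter-Fluor signal (30 min, 37 C) in 4000 HepG2 cells/well carrying the DRE-luciferase reporter, following 24 h compound exposure at 37 C.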

[12] = biological target: Peroxisome proliferator-activated receptor gamma (Homo sapiens) (UniProt P37231); test: qHTS assay to identify small molecule agonists of the peroxisome proliferator-activated receptor gamma (PPARg) signaling pathway (AID 743094; active = well fitted activation curve with a large enough effect in the signal ratio in the repeat runs, not every such curve was filed as active; inconclusive = weak or mixed curves, or effect the other way; inactive = no such curve, though single readings can be large or run the other way; the % refers to the signal ratio)
In short: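 GeneBLAzer PPARg UAS-bla HEK293H cells carrying a stably integrated beta-lactamase reporter were pre-incubated 5 h at 37C, then exposed to compounds in DMSO for 17 h at 37C; LiveBLAzer B/G FRET substrate was added for 1 h at room temperature and fluorescence read.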

[13] = biological target: Peroxisome proliferator-activated receptor gamma (Homo sapiens) (UniProt P37231); test: qHTS assay to identify small molecule antagonists of the peroxisome proliferator-activated receptor gamma (PPARg) signaling pathway (AID 743191; calls by dose curve; note: nearly all actives have a fitted effect of over 30% in size)
In short: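 Beta-lactamase reporter under UAS control in HEK293H PPARg-bla cells; compound treatment 17 h at 37C. Read-out: fluorescence intensity after 1 h room-temperature incubation with LiveBLAzer B/G FRET substrate.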

[14] = qHTS assay to identify small molecule antagonists of the peroxisome proliferator-activated receptor gamma (PPARg) signaling pathway - cell viability counter screen (AID 743194); settings: Potency: co-treated with 50 nM rosiglitazone unless noted; note: nearly all actives have a fitted effect of over 55% in size; note: potency is the fitted concentration of half-maximal effect
In short: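 Viability was measured as CellTiter-Glo luminescence in GeneBLAzer PPARg UAS-bla HEK293H cells. These cells had been exposed 17 h at 37 C to compounds together with rosiglitazone at 50 nM final, with the beta-lactamase readout taken in the same wells.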

[15] = qHTS assay for small molecule agonists of the antioxidant response element (ARE) signaling pathway (AID 743202; active = well fitted activation curve with a large enough effect in the signal ratio in the repeat runs, not every such curve was filed as active; inconclusive = weak or mixed curves, or effect the other way; inactive = no such curve, though single readings can be large or run the other way; the % refers to the signal ratio; note: potency is the fitted concentration of half-maximal effect)
In short: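 Quantitative high-throughput format in HepG2 cells bearing an integrated ARE-beta-lactamase reporter. Compound exposure lasted 16 h at 37 C, and fluorescence was read 2 h after adding LiveBLAzer B/G substrate at room temperature.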

[16] = qHTS assay for small molecule agonists of the antioxidant response element (ARE) signaling pathway - cell viability counter screen (AID 743203; calls by dose curve; note: nearly all actives have a fitted effect of over 55% in size; note: potency is the fitted concentration of half-maximal effect)
In short: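 CellSensor ARE-bla HepG2 cells, 2,000 per well, rested 5 hrs at 37C/5% CO2, then exposed to compound in DMSO for 16 hrs; viability read as CellTiter-Glo luminescence after 30 min at room temperature, in the reporter wells.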

[17] = qHTS assay for small molecule activators of the heat shock response signaling pathway - cell viability counter screen (AID 743209); note: nearly all actives have a fitted effect of over 50% in size; note: potency is the fitted concentration of half-maximal effect
In short: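 CellSensor HSE-bla HeLa cells, plated overnight at 37 C/5% CO2, were exposed to compounds in DMSO for 5 h at 37 C. Viability was then read in the same wells by CellTiter-Glo luminescence after 30 min at room temperature.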

[18] = qHTS assay for small molecule activators of the heat shock response signaling pathway (AID 743210; active = well fitted activation curve with a large enough effect in the signal ratio in the repeat runs, with a control signal flat, not every such curve was filed as active; inconclusive = weak or mixed curves; the % refers to the signal ratio;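 note: HeLa cells with beta-lactamase reporter driven by heat shock elements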)
In short: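 HeLa HSE-bla cells, overnight plating; cpd in DMSO 5 h, 37 C; LiveBLAzer B/G FRET substrate 2.5 h RT; fluorescence intensity read.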

[19] = qHTS assay to identify small molecule antagonists of the thyroid receptor (TR) signaling pathway (AID 743065); note: nearly all actives have a fitted effect of over 55% in size; note: potency is the fitted concentration of half-maximal effect
In short: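 Antagonism measured as loss of luciferase signal in GH3 cells stably carrying a TRE-luciferase reporter, co-treated with compound and T3 (1 nM final) for 23.5 h at 37 C. Viability was read in the same well by CellTiter-Fluor.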

Sequence of Aromatase (Homo sapiens) (P11511 whole entry, looked up): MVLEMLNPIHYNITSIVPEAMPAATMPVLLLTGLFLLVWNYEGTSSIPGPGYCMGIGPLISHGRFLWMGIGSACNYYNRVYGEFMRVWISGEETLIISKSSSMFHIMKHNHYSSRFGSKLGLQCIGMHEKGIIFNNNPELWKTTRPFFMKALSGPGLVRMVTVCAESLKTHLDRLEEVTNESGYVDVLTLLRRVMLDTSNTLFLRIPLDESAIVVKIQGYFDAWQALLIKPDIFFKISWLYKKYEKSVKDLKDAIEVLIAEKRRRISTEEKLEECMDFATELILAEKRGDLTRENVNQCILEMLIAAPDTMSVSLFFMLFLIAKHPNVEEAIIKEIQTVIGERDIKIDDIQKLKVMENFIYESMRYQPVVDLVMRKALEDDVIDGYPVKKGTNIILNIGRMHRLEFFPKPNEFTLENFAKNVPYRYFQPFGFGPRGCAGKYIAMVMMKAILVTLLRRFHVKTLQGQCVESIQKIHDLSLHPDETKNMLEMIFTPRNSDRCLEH
Sequence of Peroxisome proliferator-activated receptor gamma (Homo sapiens) (P37231 whole entry, looked up): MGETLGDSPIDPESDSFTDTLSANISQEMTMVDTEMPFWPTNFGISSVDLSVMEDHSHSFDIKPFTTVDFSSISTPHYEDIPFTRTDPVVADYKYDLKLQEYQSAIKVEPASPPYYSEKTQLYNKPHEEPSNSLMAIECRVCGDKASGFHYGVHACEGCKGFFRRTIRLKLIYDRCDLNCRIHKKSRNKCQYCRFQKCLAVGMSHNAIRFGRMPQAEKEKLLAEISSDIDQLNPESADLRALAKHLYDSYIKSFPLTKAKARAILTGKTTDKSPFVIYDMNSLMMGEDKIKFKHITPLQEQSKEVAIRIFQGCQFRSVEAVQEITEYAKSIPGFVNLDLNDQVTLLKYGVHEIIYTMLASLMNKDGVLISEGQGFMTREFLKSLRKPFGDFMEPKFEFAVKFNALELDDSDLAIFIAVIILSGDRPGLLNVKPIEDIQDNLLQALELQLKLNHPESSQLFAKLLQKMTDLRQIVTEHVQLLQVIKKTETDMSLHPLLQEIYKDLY
Sequence of Aryl hydrocarbon receptor (Homo sapiens) (P35869 whole entry, looked up): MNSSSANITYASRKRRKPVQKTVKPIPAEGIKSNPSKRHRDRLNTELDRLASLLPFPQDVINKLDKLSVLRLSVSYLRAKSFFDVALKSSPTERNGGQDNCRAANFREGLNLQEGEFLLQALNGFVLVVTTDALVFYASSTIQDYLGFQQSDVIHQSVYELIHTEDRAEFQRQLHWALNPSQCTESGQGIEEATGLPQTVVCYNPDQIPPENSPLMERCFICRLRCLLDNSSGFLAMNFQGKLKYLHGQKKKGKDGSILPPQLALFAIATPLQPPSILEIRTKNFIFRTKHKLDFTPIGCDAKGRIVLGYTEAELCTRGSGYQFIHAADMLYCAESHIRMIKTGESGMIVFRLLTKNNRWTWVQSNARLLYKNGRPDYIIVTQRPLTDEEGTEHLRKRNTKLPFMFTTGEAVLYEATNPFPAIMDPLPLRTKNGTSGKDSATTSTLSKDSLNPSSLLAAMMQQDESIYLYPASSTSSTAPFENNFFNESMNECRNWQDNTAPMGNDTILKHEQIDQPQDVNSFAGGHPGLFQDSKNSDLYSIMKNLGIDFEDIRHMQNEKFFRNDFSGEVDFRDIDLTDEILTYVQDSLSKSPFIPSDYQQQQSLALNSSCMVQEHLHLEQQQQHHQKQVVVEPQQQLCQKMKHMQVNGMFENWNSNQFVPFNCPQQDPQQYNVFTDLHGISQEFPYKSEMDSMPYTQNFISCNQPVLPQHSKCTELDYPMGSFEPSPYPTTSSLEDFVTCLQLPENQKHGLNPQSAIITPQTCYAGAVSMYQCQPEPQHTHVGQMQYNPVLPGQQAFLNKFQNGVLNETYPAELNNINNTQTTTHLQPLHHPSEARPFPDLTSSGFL
Sequence of Estrogen receptor (Homo sapiens) (P03372 whole entry, looked up): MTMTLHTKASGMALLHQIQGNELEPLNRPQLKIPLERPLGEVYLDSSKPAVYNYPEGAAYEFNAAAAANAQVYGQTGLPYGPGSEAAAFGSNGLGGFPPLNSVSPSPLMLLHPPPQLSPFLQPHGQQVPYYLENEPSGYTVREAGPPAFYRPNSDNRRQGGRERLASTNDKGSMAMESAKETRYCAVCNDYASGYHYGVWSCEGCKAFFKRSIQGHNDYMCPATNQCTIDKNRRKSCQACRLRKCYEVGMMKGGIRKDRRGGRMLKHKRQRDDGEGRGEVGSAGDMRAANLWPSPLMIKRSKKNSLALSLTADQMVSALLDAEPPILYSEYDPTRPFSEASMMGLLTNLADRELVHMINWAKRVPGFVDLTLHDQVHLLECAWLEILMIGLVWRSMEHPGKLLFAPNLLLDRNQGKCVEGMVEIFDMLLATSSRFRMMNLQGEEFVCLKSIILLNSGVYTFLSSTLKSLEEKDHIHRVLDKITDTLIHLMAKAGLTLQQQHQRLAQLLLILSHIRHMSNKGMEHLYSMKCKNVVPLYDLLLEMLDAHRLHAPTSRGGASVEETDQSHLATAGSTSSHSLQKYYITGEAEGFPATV

SMILES | Potency [1] | Potency [2] | Potency [3] | Potency [4] | Potency [5] | Potency [6] | Potency [7] | Potency [8] | Potency (Aromatase (Homo sapiens)) | Potency [9] | Potency [10] | Potency [11] | Potency [12] | Potency [13] | Potency [14] | Potency [15] | Potency [16] | Potency [17] | Potency [18] | Potency [19]
CCCCC(C#N)(Cn1cncn1)c1ccc(Cl)cc1 (stereo not drawn) | inactive | inactive | inactive | inactive | inactive | inactive | 30.5 µM (active) and 61.1 µM (active) | inactive | 4.84 µM (active) and 3.86 µM (active) | inactive | inactive | inactive | inactive | inactive | inactive | inactive | inactive | inactive | inactive | 
CC(C)(c1ccccc1)c1ccc(O)cc1 | 48.2 µM (active) and 61.1 µM (active) | inactive | 24.3 µM [inhibitor] (active) | inactive | 4.33 µM [inconclusive] (active) and 3.89 µM [inconclusive] (active) | 1.08 µM (active) and 686 nM (active) |  | inactive | 30.4 µM (active) and 30.6 µM (active) | 48.2 µM (active) | inactive |  | inactive |  |  |  | 60.6 µM (active) | inactive | inactive | 
C=CC(Cl)CCl (stereo not drawn) | inactive | inactive |  | inactive |  |  |  | inactive | inactive | inactive | inactive |  | inactive |  | inactive | inactive | inactive | inactive | inactive | inactive
Cc1cc(Cl)ccc1N=CN(C)C | inactive |  |  | inactive |  |  |  | inactive | inactive | inactive | inactive |  | inactive |  | inactive | inactive | inactive | inactive |  | 
C[N+](C)(C)CC(=O)[O-] | inactive | inactive | inactive | inactive | inactive | inactive | inactive | inactive | inactive | inactive | inactive | inactive | inactive |  | inactive | inactive | inactive | inactive |  | 
NN=C(N)N | inactive | inactive |  | inactive |  |  |  | inactive | inactive | inactive | 30.6 µM (active) |  | inactive |  | inactive | inactive | inactive | inactive | inactive | inactive
CCCCCCCCCC(CC)c1ccc(S(=O)(=O)O)cc1 (stereo not drawn) |  | inactive |  | inactive and 43.6 µM (active) |  |  |  | inactive |  | inactive |  | inactive |  |  | inactive and 15.5 µM [setting not given] (active) | inactive |  | inactive and 39.9 µM (active) |  | 
CC(C)=CC1C(C(=O)OCN2C(=O)C3=C(CCCC3)C2=O)C1(C)C (stereo not drawn) |  | inactive |  | inactive |  |  |  | inactive | inactive | inactive | inactive |  | inactive |  | inactive | inactive | inactive | inactive |  | 
CCN(CC)C(=O)C(C)Oc1cccc2ccccc12 (stereo not drawn) | inactive | inactive | inactive | inactive | inactive | inactive |  | inactive | 34.4 µM (active) | inactive | 54.9 µM (active) and 30.6 µM (active) |  | inactive |  | inactive | inactive | inactive | inactive | inactive | 
CN(C)c1ccccc1 | inactive | inactive |  |  |  |  |  | inactive |  |  |  | inactive |  |  | inactive | inactive | inactive | inactive | inactive | inactive
C[N+](C)(C)CC(=O)O | inactive | inactive | inactive | inactive | inactive | inactive | inactive | inactive | inactive | inactive | inactive |  | inactive |  | inactive | inactive | inactive | inactive |  | 
CC(C)(C#N)N=NC(C)(C)C#N | inactive |  | inactive | inactive | inactive | inactive | inactive | inactive | inactive | inactive | inactive |  | inactive | inactive | inactive | inactive | inactive | inactive | inactive | 
CCC[CH2][Sn]([Cl])([CH2]CCC)[CH2]CCC | 307 nM (active) and 386 nM (active) |  |  | 693 nM (active) and 1.55 µM (active) |  |  | 274 nM (active) and 486 nM (active) | 2.74 µM (active) and 1.72 µM (active) | 2.74 µM (active) and 2.17 µM (active) | 1.54 µM (active) and 3.06 µM (active) | inactive | 2.17 µM (active) and 3.44 µM (active) |  |  | 1.38 µM (active) and 1.1 µM (active) |  | 771 nM (active) and 1.09 µM (active) | 1.74 µM (active) and 2.75 µM (active) |  | 194 nM (active) and 273 nM (active)
ClCC(Cl)CCl | inactive | inactive |  | inactive |  |  |  | inactive |  |  |  | inactive |  |  | inactive | inactive | inactive | inactive | inactive | inactive
CC(C)(c1ccc(OCC2CO2)cc1)c1ccc(OCC2CO2)cc1 (stereo not drawn) |  | inactive | inactive | inactive | inactive | inactive | inactive | inactive | inactive | inactive | inactive | inactive |  |  | 55.7 µM (active) | 61.1 µM (active) | inactive | inactive |  | 55.2 µM (active) and 54.5 µM (active)
COP(=S)(OC)SCn1nnc2ccccc2c1=O | inactive | inactive | inactive | inactive | inactive | inactive | inactive | inactive | 54.5 µM (active) | inactive | inactive |  | inactive |  | inactive | inactive | inactive | inactive | inactive | 
